# From PubChem BioAssay (NCATS)
# Results filed as inconclusive are left out. Where a call stands in place of a potency, no number is given. Calls of active or inactive are those of the source. The call rests on the fitted dose curve; in most records, active means well fitted cell-killing curve with a large enough effect; inconclusive means small, poorly fitted or top-dose-only effect; inactive means no such curve, though single readings can be large or run the other way.
# Assay: Quantitative High-Throughput drug screen in 47 multiple myeloma cell lines against the NCATS MIPE library collection: NCIH929_DSMZ cell viability assay (AID 1918978); further: nearly all actives have a fitted effect of over 35% in size
# Settings: NCI-H929 myeloma viability, CellTiter-Glo ATP, 48 h; series mostly up to 45.8 µM
# From the text: PI: Beverly A. Mock Ph.D.
# Laboratory of Cancer Biology and Genetics,
# Center for Cancer Research, National Cancer Institute,
# National Institute of Health, Bethesda, Maryland
# Drug resistance and disease progression are common in multiple myeloma (MM) patients, underscoring the need for new therapeutic combinations. […] We hypothesized that effective combinations would reduce MYC expression and enhance p16 activity. […] These preclinical data identify potentially useful drug combinations for evaluation in drug-resistant MM and reveal potential mechanisms of combined drug sensitivity.
# Described herein is the primary MIPE qHTS used to cherrypick compounds. Validated compounds were then further tested for potential synergistic activiy.
# [1] Peat TJ, Gaikwad SM, Dubois W, Gyabaah-Kessie N, Zhang S, Gorjifard S, Phyo Z, Andres M, Hughitt VK, Simpson RM, Miller MA, Girvin AT, Taylor A, Williams D, D'Antonio N, Zhang Y, Rajagopalan A, Flietner E, Wilson K, Zhang X, Shinn P, Klumpp-Thomas C, McKnight C, Itkin Z, Chen L, Kazandijian D, Zhang J, Michalowski AM, Simmons JK, Keats J, Thomas CJ, Mock BA. Drug combinations identified by high-throughput screening promote cell cycle transition and upregulate Smad pathways in myeloma. Cancer Lett. 2023 Aug 1;568:216284. doi: 10.1016/j.canlet.2023.216284. Epub 2023 Jun 24. PMID: 37356470; PMCID: PMC10408729.
# SEQUENCE No. (e.g., 1, 2, 3, etc.); […] (e.g., Cells, Incubation, Reagent, etc.); VALUE and DESCRIPTION.
# 1; Cells; 5 uL; white, solid bottom 1536-well Greiner assay plate.
# 2; Compounds; 23 nL; Kalypsis pin tool (Wako USA) equipped with a 1536-well pin head to transfer to the assay plates.
# 3; Incubation; 48 hours; 37C incubation.
# 4; Reagent;5uL; CellTiter Glo (Promega).
# 5; Detector; 425V; Luminescence; Viewlux PerkinElmer.
# NOTES (numbers refer to Sequence numbers above)
# 1. The cell-based screening methods employed in this study were like those previously published. Briefly, the corresponding myeloma cell lines were screened in 1,536-well plates with 500 cells, 5-uL per well for inhibition of cell viability (assessed by measuring ATP levels with CellTiterGlo).
# 2. NCATS MIPE 4.0 library of approved and investigational drugs were added using the Kalypsis pin tool. Wells treated with DMSO only for 100% viability and media only for 0% viability were used as controls.
# 3. The assay plates were covered and incubated for 48 hours in a 37C, 5% CO2 incubator with controlled humidity.
# 4. After 48 hours, CellTilter-GloTM luminescent substrate mix (Promega) reagent was added to the assay plate and plates we incubated for 5 min at room temperature.
# 5. Signal was measured as median relative luminescence units on a ViewLux (PerkinElmer) multiplate reader.
# [1] Heske CM, Davis MI, Baumgart JT, Wilson K, Gormally MV, Chen L, Zhang X, Ceribelli M, Duveau DY, Guha R, Ferrer M, Arnaldez FI, Ji J, Tran HL, Zhang Y, Mendoza A, Helman LJ, Thomas CJ. Matrix Screen Identifies Synergistic Combination of PARP Inhibitors and Nicotinamide Phosphoribosyltransferase (NAMPT) Inhibitors in Ewing Sarcoma. Clin Cancer Res. 2017 Dec 1;23(23):7301-7311. doi: 10.1158/1078-0432.CCR-17-1121. Epub 2017 Sep 12. PMID: 28899971; PMCID: PMC6636827.
# Potency means the concentration at half of the fitted maximal effect.
row,SMILES,Potency
1,CC(C)C(=O)Oc1ccc(CO)cc1[C@H](CCN(C(C)C)C(C)C)c1ccccc1,inactive
2,CCc1ccc(OCc2ccccc2C(=O)Nc2ccc3nc(C)cc(N)c3c2)cc1,1.05 µM (active)
3,CC(=Cc1ccccc1)C=C1SC(=S)N(CC(=O)O)C1=O,inactive
4,C[C@H]1[C@H](NC(=O)C(=NOC(C)(C)C(=O)O)c2csc(N)n2)C(=O)N1S(=O)(=O)O,inactive
5,CCC(CC)[C@H](NC(C)=O)[C@@H]1[C@H](O)[C@@H](C(=O)O)C[C@@H]1N=C(N)N,inactive
6,NC1CCC(Nc2nc(Nc3ccc(C(=O)N4CCCCC4)cc3)c3ncn(-c4cccc(F)c4)c3n2)CC1 (stereo not given),inactive
7,CC(C)C(C)C=CC(C)C1CCC2C3=CC=C4CC(O)CCC4(C)C3CCC21C (stereo not given),inactive
8,N#CC1(c2ccc(NC(=O)c3cccnc3NCc3ccncc3)cc2)CCCC1,inactive
9,CNC(=O)c1ccc2cc(C3(O)CCn4cncc43)ccc2c1 (stereo not given),inactive
10,CC(C(=O)O)c1ccc(-c2ccccc2)c(F)c1 (stereo not given),16.6 µM (active)
11,O=C(O)c1cc(O)c2c(c1)C(=O)c1cccc(O)c1C2=O,inactive
12,O=C(NC1CCOCC1)c1ccc(-c2cc(-c3cn[nH]c3-c3ccccn3)ccn2)cc1,inactive
13,C[N+](C)(C)CC(=O)O,inactive
14,O=c1cc(-c2ccccc2)oc2cc(O)cc(O)c12,inactive
15,NS(=O)(=O)c1cccc2c1C(=O)c1cccc(O)c1C2=O,0.264 µM (active)
16,Nc1ncnc2c1nc(Cl)n2[C@@H]1O[C@H](CO)[C@@H](O)[C@@H]1O,8.33 µM (active)
17,CC(C)(C)COc1ccc(-n2cc(C(=O)O)cn2)cc1C#N,inactive
18,COc1cc2ncnc(-n3nc(-c4ccccn4)nc3N)c2cc1OC,4.18 µM (active)
19,Cc1ccc(F)c(NC(=O)Nc2ccc(-c3cccc4[nH]nc(N)c34)cc2)c1,9.35 µM (active)
20,Cc1c(NC(=O)c2ccc(C(C)(C)C)cc2)cccc1-c1cn(C)c(=O)c(Nc2ccc(C(=O)N3CCOCC3)cc2)n1,20.9 µM (active)

row,SMILES,Potency
1,C[C@]12CCC3c4ccc(O)cc4CCC3C1CCC2=O (stereo not given in full),inactive
2,CO[C@H]1C(=O)[C@]2(C)[C@@H](OC)C[C@H]3OC[C@@]3(OC(C)=O)[C@H]2[C@H](OC(=O)c2ccccc2)[C@]2(O)C[C@H](OC(=O)[C@H](O)[C@@H](NC(=O)OC(C)(C)C)c3ccccc3)C(C)=C1C2(C)C,inactive
3,N#Cc1ccc(NC(=O)Nc2ccccc2Br)c2n[nH]nc12,18.7 µM (active)
4,Cc1ccc(C(=O)Nc2cccc(C(F)(F)F)c2)cc1Nc1nc(-c2cccnc2)nc2c1cnn2C,14.8 µM (active)
5,Cn1c(N2CCCCS2(=O)=O)nc(C(=O)NCc2ccc(F)cc2)c(O)c1=O,inactive
6,COc1ccc(-c2oc3c(CC=C(C)C)c(OC4O[C@H](CO)[C@@H](O)[C@H](O)[C@@H]4O)cc(O)c3c(=O)c2OC2O[C@@H](C)[C@H](O)[C@@H](O)[C@@H]2O)cc1 (stereo not given in full),29.6 µM (active)
7,COc1cc(O)c2c(c1)C(=O)c1cc(C)cc(O)c1C2=O,inactive
8,NS(=O)(=O)c1ccc(NC2=CC(=O)c3ccccc3C2=O)cc1,26.4 µM (active)
9,CCOC1OC(=O)C[C@H]1NC(=O)[C@@H]1CCCN1C(=O)[C@@H](NC(=O)c1ccc(N)c(Cl)c1)C(C)(C)C (stereo not given in full),inactive
10,O=c1[nH]cnc2c1ncn2[C@H]1CC[C@@H](CO)O1,inactive
11,N#C[C@H]1C[C@H]2C[C@@H]2N1C(=O)[C@@H](N)C12CC3CC(CC(O)(C3)C1)C2,inactive
12,CON=C(C(=O)N[C@@H]1C(=O)N2C(C(=O)OCOC(=O)C(C)(C)C)=C(C=Cc3scnc3C)CS[C@H]12)c1csc(N)n1,20.9 µM (active)
13,COc1cc(Nc2ncc(F)c(Nc3ccc4c(n3)NC(=O)C(C)(C)O4)n2)cc(OC)c1OC,1.18 µM (active)
14,O=c1c(-c2ccc(O)cc2)coc2cc(O)ccc12,inactive
15,O=c1cc(-c2cccc3c2Sc2ccccc2S3)oc(N2CCOCC2)c1,18.7 µM (active)
16,CC[C@H]1OC(=O)[C@H](C)[C@@H](O[C@H]2C[C@@](C)(OC)[C@@H](O)[C@H](C)O2)[C@H](C)[C@@H](O[C@@H]2O[C@H](C)C[C@H](N(C)C)[C@@H]2O)[C@](C)(O)C[C@@H](C)CN(C)[C@H](C)[C@@H](O)[C@]1(C)O,inactive
17,Cc1c[nH]c(C=C2C(=O)Nc3ccccc32)c1CCC(=O)O,inactive
18,COc1ccc(Cc2ccc(NC(N)=O)cc2)cc1-c1cccc(Cl)c1,16.6 µM (active)
19,COc1cc2nc(-c3ccc(N4CCN(C)CC4)cc3)nc(NCCN3CCOCC3)c2cc1OC,0.296 µM (active)
20,CS(=O)c1ccc(-c2nc(-c3ccc(F)cc3)c(-c3ccncc3)[nH]2)cc1 (stereo not given),5.4 µM (active)
